The values below come from ChEMBL document CHEMBL4513141, “CO-ADD screening of NIH (USA) - Clinical Collection” (2021).

Potency and affinity values are given separately.

Experiment [1] concerns Staphylococcus aureus. To be noted: Concentration 20 uM; ASSAY_TEST Inhibition of Bacterial Growth; detection method Absorption (OD600); MEDIA CAMHB; plate type 384well; NBS; CORNING #3640; time 18 hr.
For experiment [2], the system named is Escherichia coli. To be noted: Concentration 20 uM; ASSAY_TEST Inhibition of Bacterial Growth; detection method Absorption (OD600); MEDIA CAMHB; plate type 384well; NBS; CORNING #3640; time 18 hr.

In general, Inhibition refers to the drop in the measured response relative to a control, in per cent.

In the case of `OCCN1CCN(CCCN2c3ccccc3Sc3ccc(Cl)cc32)CC1` [PERPHENAZINE], the results for the Inhibition in experiment [1] and in experiment [2] were 23.21% and 4.38%, respectively.
The matching figures for `CN1CCN(CC/C=C2/c3ccccc3Sc3ccc(S(=O)(=O)N(C)C)cc32)CC1` [THIOTHIXENE]: 8.53% and 3.6%.
For `Cl.NC12CC3CC(CC(C3)C1)C2` [AMANTADINE HYDROCHLORIDE], the Inhibition in experiment [1] is on record as 17.85%; in experiment [2] it was -0.07%.
With `CN(CCO)CC(O)Cn1cnc2c1c(=O)n(C)c(=O)n2C.O=C(O)c1cccnc1` (configuration not stated) [XANTHINOL NIACINATE], the Inhibition in experiment [1] was 15.77%; in experiment [2], -0.5%.
The matching figures for `CN1CCC(=C2c3ccccc3CCc3sccc32)CC1.O=C(O)/C=C\C(=O)O`: 4.8% and 2.87%.
`Cn1nnc2c(C(N)=O)ncn2c1=O` [TEMOZOLOMIDE]: the Inhibition in experiment [1] is on record as 8.98%; in experiment [2], 6.63%.
On to `COc1cc(/C=C/c2ccc(O)cc2)cc(OC)c1` [PTEROSTILBENE], for which the figures for the Inhibition in experiment [1] and in experiment [2] were 13.68% and 1.16%, respectively.
Regarding `COc1ccc(C(=O)NCc2ccc(OCCN(C)C)cc2)cc1OC.Cl`, the Inhibition in experiment [1] is -18.22%; in experiment [2], 2.89%.
As to `Cc1ccccc1C(OCCN(C)C)c1ccccc1.Cl` (configuration not stated) [ORPHENADRINE HYDROCHLORIDE], the results for the Inhibition in experiment [1] and in experiment [2] were 13.17% and -1.64%, respectively.
Turning to `CCOc1cc(CC(=O)N[C@@H](CC(C)C)c2ccccc2N2CCCCC2)ccc1C(=O)O` [REPAGLINIDE], the Inhibition in experiment [1] was 15.76%; in experiment [2], -4.96%.
With `C[C@H](CS)C(=O)N1CCC[C@H]1C(=O)O` [CAPTOPRIL], the Inhibition in experiment [1] is given as -7.06%; in experiment [2], 4.92%.
The matching figures for `CNCCC=C1c2ccccc2CCc2ccccc21.Cl` [NORTRIPTYLINE HYDROCHLORIDE]: 3.19% and 4.29%.
For `CC(=O)O.NCc1ccc(S(N)(=O)=O)cc1` [MAFENIDE ACETATE] the same measures were 12.98% and 1.36%.
As to `COc1ccnc(C[S+]([O-])c2nc3cc(OC(F)F)ccc3[n-]2)c1OC.O.[Na+]` (configuration not stated) [PANTOPRAZOLE SODIUM], the Inhibition in experiment [1] was found to be 15.25%; in experiment [2], 1.53%.
In the case of `Nc1ccc(O)c(C(=O)O)c1` [MESALAMINE], the Inhibition is reported as -19.58% in experiment [1] and 3.21% in experiment [2].
As for `O=C1Nc2ccc(Cl)cc2[C@@](C#CC2CC2)(C(F)(F)F)O1` [EFAVIRENZ], the Inhibition in experiment [1] is recorded as 10.66%; in experiment [2] it was -2.05%.
Turning to `CC(N)C12CC3CC(CC(C3)C1)C2.Cl` (configuration not stated) [RIMANTADINE HYDROCHLORIDE], the Inhibition in experiment [1] was 6.08%; in experiment [2] it was -3.07%.
For `COC(=O)[C@H](c1ccccc1Cl)N1CCc2sccc2C1` [CLOPIDOGREL] the same measures were 12.7% and -0.51%.
In the case of `CC(=O)Nc1ccc(CC(=O)O)cc1` [ACTARIT], the figures for the Inhibition in experiment [1] and in experiment [2] were -0.71% and 3.54%, respectively.
The matching figures for `CN(C)CCCN1c2ccccc2CCc2ccccc21.Cl` [IMIPRAMINE HYDROCHLORIDE]: 8.95% and -1.44%.
Take `CN(C)CCOC(C)(c1ccccc1)c1ccccn1.O=C(O)CCC(=O)O` (configuration not stated) [DOXYLAMINE SUCCINATE]: the Inhibition in experiment [1] is reported as 2.51%; in experiment [2], 3.89%.
For `CSc1nc2cc(Cl)c(Oc3cccc(Cl)c3Cl)cc2[nH]1` [TRICLABENDAZOLE] the same measures were 7.06% and -5.3%.
The matching figures for `CCCCN1CCCC1CNC(=O)c1cc(C#N)c2ccccc2c1OC` (configuration not stated) [NAFADOTRIDE]: 6.62% and 2.47%.
For `CC1Cc2ccccc2N1NC(=O)c1ccc(Cl)c(S(N)(=O)=O)c1` (configuration not stated) [INDAPAMIDE] the same measures were 5.44% and -0.79%.
Turning to `O=C(O)c1cc2ccccc2c(Cc2c(O)c(C(=O)O)cc3ccccc23)c1O.OCCOCCN1CCN(C(c2ccccc2)c2ccc(Cl)cc2)CC1` [HYDROXYZINE PAMOATE], the values for the Inhibition in experiment [1] and in experiment [2] were 11.96% and 0.33%, respectively.
Take `COc1cc2nc(N3CCN(C(=O)C4CCCO4)CC3)nc(N)c2cc1OC` (configuration not stated) [TERAZOSIN]: the Inhibition in experiment [1] is listed as 8.19%; in experiment [2] it was -0.53%.
The matching figures for `CC1=Nc2ccc(Cl)cc2S(=O)(=O)N1` [DIAZOXIDE]: 9.13% and 5.75%.
For `CCOc1cc(N)c(Cl)cc1C(=O)NCC1CN(Cc2ccc(F)cc2)CCO1.O=C(O)CC(O)(CC(=O)O)C(=O)O` (configuration not stated) [MOSAPRIDE CITRATE] the same measures were 10.04% and 3.47%.
On to `CC(C)c1nc(CN(C)C(=O)N[C@H](C(=O)N[C@@H](Cc2ccccc2)C[C@H](O)[C@H](Cc2ccccc2)NC(=O)OCc2cncs2)C(C)C)cs1` [RITONAVIR], for which the Inhibition is on record as 13.2% in experiment [1] and -0.63% in experiment [2].
Turning to `OCCN(CCO)c1nc(N2CCCCC2)c2nc(N(CCO)CCO)nc(N3CCCCC3)c2n1` [DIPYRIDAMOLE], the Inhibition in experiment [1] is -23.93%; in experiment [2], 7.34%.
As to `CN(CCOc1ccc(CC2SC(=O)NC2=O)cc1)c1ccccn1.O=C(O)/C=C\C(=O)O` (configuration not stated) [ROSIGLITAZONE MALEATE], the Inhibition in experiment [1] is listed as 5.02%; in experiment [2], 0.27%.
